This note sets out measurements from PubChem BioAssay (NCI).

Structures are written as SMILES. This is part of a sample that, as a whole, favours compounds with a hit. Of some 83,000 tested, about 20% had one in any assay.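 48-hour exposure, single concentration, 96-well plates; percent growth endpoint where 0 means no net growth. Active: below 10.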 Active and inactive are the calls of the source.

The subject of one assay is ACHN renal. Nature of the assay: NCI-60 one-dose screen, 48 h (100 = growth as untreated, 0 = no growth, -100 = all killed). Conditions: 10 µM unless noted.
For the compound `O=S(=O)(Nc1cc(Cl)cc(Cl)c1)c1ccc(-c2cnc(C3CC3)o2)cc1`, the growth was 53.3% (inactive).
The same measure, in the same setting: next, `CC(=O)Nc1ccc(NC(=O)Nc2cccc(-c3nc(-c4ccc(NC(=O)c5cccnc5)cc4Cl)no3)c2)cc1C(F)(F)F`: 34.2% (inactive).
Turning to `O=C(Nc1cccc(-c2nc(-c3ccc(NC(=O)c4cccs4)cc3Cl)no2)c1)Nc1ccc(NC(=O)C2CC2)c(C(F)(F)F)c1`, the growth was 0.236% (active).
Same read-out and setting: under `CN1C(=O)N(C)C2Nn3c(s/c(=C\c4ccccn4)c3=O)=NC21` (configuration not stated) stands 100% (inactive).

In another assay the test system is CAKI-1 renal. The assay is described as above. The note with it: 10 µM.
Consider `CCC(=O)Nc1ccc(-c2nc(-c3cccc(O)c3)c(-c3ccnc(Br)c3)[nH]2)cc1`, for which the growth was 65.1% (inactive).
The same measure, in the same setting: under `NC(=O)c1c(NC(=O)c2cccc(OC(F)(F)F)c2)sc2c1CCC(=O)C2` stands 45.7% (inactive).
Consider `COc1cc(C2=NN(C(C)=O)C(c3ccc(N4CCOCC4)cc3)C2)cc(OC)c1OC` (configuration not stated), for which the growth is 94.7% (inactive).
On the same count and under the same terms, next, `CCC(=O)Nc1cc(Nc2cc(NC3CC3)n3ncc(C#N)c3n2)ccc1C`: 14.7% (inactive); `O=C(CSc1ccc(-c2nc3ccccc3[nH]2)cn1)N1CCN(c2ccccc2F)CC1`: 49.1% (inactive).
The same measure, in the same setting: under `NCCN1CCN(c2nc(-c3ccccc3)nc3nc(-c4ccccc4)oc23)CC1` stands -90.1% (active); under `CCN(CC)Cc1c(-c2cccc(OC(F)(F)F)c2)[nH]c2ccc(N3CCCC3)cc2c1=O`, 77.3% (inactive).
On the same count and under the same terms, under `C#C[C@]1(O)CC[C@H]2[C@@H]3CC=C4c5sc(-c6ccc(OC)cc6)nc5CC[C@]4(C)[C@H]3CC[C@@]21C` stands 64.4% (inactive); under `C#C[C@]1(O)CC[C@H]2[C@@H]3CC=C4c5sc(Nc6cc(OC)ccc6OC)nc5CC[C@]4(C)[C@H]3CC[C@@]21C`, 28% (inactive).
`O=C(Nc1cccc(-c2nc(-c3ccc(NC(=O)c4cccnc4)cc3Cl)no2)c1)Nc1ccc(NC(=O)C2CC2)c(C(F)(F)F)c1`: the growth is -72.7% (active).
`O=C(Nc1ccc(-c2nc(-c3cccc(O)c3)c(-c3ccnc(Br)c3)[nH]2)cc1)c1ccccc1`: the growth is 11.3% (inactive).
As for `COc1ccccc1N1CCN(C2=NN=C(c3cccc(Cl)c3)c3ccccc3C2)CC1`, the growth is 29.7% (inactive).
Same read-out and setting: under `O=C(NNc1nc2cc(F)c(F)cc2n2cccc12)c1ncccn1` stands 18.2% (inactive).
In the case of `O=C(CN1C(=O)CSC1=O)Nc1ccc(C(=O)/C=C/c2cc3ccccc3nc2Cl)cc1`, the growth is 63% (inactive).
Same read-out and setting: under `O=C(C[n+]1ccnc2ccccc21)c1ccc(O)c(O)c1` stands 69.8% (inactive).
Turning to `Cn1ccnc1C(=O)/C=C/c1ccc(C(=O)Nc2ccc(NC(=O)CCNC(=O)c3csc(Br)n3)cc2)cc1`, the growth was 29.3% (inactive).
`COc1ccc(Oc2ccc(C3CC(c4cc(OC)c(OC)c(OC)c4)=NN3C(C)=O)cc2)cc1` (configuration not stated): the growth is 36.1% (inactive).
On the same count and under the same terms, under `O=C1/C(=C/c2ccccc2[N+](=O)[O-])Oc2ccc(O)cc21` stands 48.3% (inactive); under `O=c1c2ccccc2nc(COc2ccccc2)n1/N=C/C=C/c1ccccc1`, 103% (inactive); under `C#C[C@]1(O)CC[C@H]2[C@@H]3CC=C4c5sc(C6CC6)nc5CC[C@]4(C)[C@H]3CC[C@@]21C`, 79.6% (inactive).
Same read-out and setting: next, `Cc1ccc(S(=O)(=O)N/N=C/c2cn(-c3ccc(F)cc3)nc2-c2ccc(S(C)(=O)=O)cc2)cc1`: 98% (inactive); `C#C[C@]1(O)CC[C@H]2[C@@H]3CC=C4c5sc(-c6ccccn6)nc5CC[C@]4(C)[C@H]3CC[C@@]21C`: 87.7% (inactive).
Same read-out and setting: next, `CCOC(=O)c1c(NC(=O)c2cccc(C(F)(F)F)c2)sc2c(CN3CCN(C)CC3)c(O)ccc12`: -73.9% (active).
As to `CCOC(=O)Nc1ccc(-c2nc(-c3cccc(O)c3)c(-c3ccnc(Br)c3)[nH]2)cc1`, the growth was 27.3% (inactive).
The same measure, in the same setting: under `COc1ccc(NS(=O)(=O)c2ccc(-c3cnc(C4CC4)o3)cc2)cc1Cl` stands -22.9% (active); under `O=S(=O)(Nc1ccc(I)c(Cl)c1)c1ccc(-c2cnc(C3CC3)o2)cc1`, 6.99% (active).
Same read-out and setting: under `O=S(=O)(Nc1ccc2c(c1)OC(F)(F)O2)c1ccc(-c2cnc(C3CC3)o2)cc1` stands 17.5% (inactive); under `O=C(CN1CCN(c2cc(=O)n(-c3ccccc3)c3ccccc23)CC1)Nc1ccc([N+](=O)[O-])cc1`, 98.1% (inactive); under `CN(c1ccc(Cl)cc1)S(=O)(=O)c1ccc(-c2cnc(C3CC3)o2)cc1`, 5.6% (active).
Still for that read-out and setting: next, `O=C(/C=C/c1cn(-c2ccccc2)nc1-c1ccc(Cl)cc1)c1cc2ccccc2oc1=O`: 29.2% (inactive); `O=C1C[C@@H](c2ccccc2)Oc2c(Cc3ccccc3O)c(O)c(Cc3cc(Cc4cc(Cc5ccccc5O)ccc4O)ccc3O)c(O)c21`: 75.5% (inactive); `CCC(CC)N1C(=O)/C(=c2\sc3n(c2=O)C2C(NN=3)N(CC)C(=O)N2CC)c2ccccc21` (configuration not stated): 39.9% (inactive).
For `COC(=O)Nc1ccc(-c2nc(-c3cccc(O)c3)c(-c3ccnc(Br)c3)[nH]2)cc1`, the growth was 45.6% (inactive).
The same measure, in the same setting: next, `CC(=O)Nc1ccc(NC(=O)Nc2cccc(-c3nc(-c4ccc(NC(=O)c5cccs5)cc4Cl)no3)c2)cc1C(F)(F)F`: -73.2% (active); `O=S(=O)(Nc1cc(Cl)cc(Cl)c1)c1ccc(-c2cnc(C3CC3)o2)cc1`: 11.8% (inactive); `CC(=O)Nc1ccc(NC(=O)Nc2cccc(-c3nc(-c4ccc(NC(=O)c5cccnc5)cc4Cl)no3)c2)cc1C(F)(F)F`: -68.9% (active).
Same read-out and setting: under `O=C(Nc1cccc(-c2nc(-c3ccc(NC(=O)c4cccs4)cc3Cl)no2)c1)Nc1ccc(NC(=O)C2CC2)c(C(F)(F)F)c1` stands -67.7% (active).
Still for that read-out and setting: under `CN1C(=O)N(C)C2Nn3c(s/c(=C\c4ccccn4)c3=O)=NC21` (configuration not stated) stands 97.1% (inactive).
